The values below come from PubChem BioAssay (Tox21).

Experiment [1] can be described thus: Nuclear factor erythroid 2-related factor 2/antioxidant responsive element (Nrf2/ARE) small molecule agonists: qHTS cell viability counter screen in human keratinocytes (AID 1919968; active = well fitted curve in the direction sought with a large enough effect in the repeat runs; an effect the other way counts as inactive or inconclusive; also: nearly all actives have a fitted effect of over 55% in size). The method, boiled down: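 CellTiter-Fluor fluorescence, read 1 h after reagent, gave viability in the same wells as the ARE-luciferase assay. KeratinoSens cells (1,500/well) had 23 h compound exposure at 37 C/5% CO2 following 5 h plating.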
In general terms: Quantitative high-throughput screening tests each substance at several concentrations.

Experiment [2] in a line: Nuclear factor erythroid 2-related factor 2/antioxidant responsive element (Nrf2/ARE) small molecule agonists: luciferase reporter gene qHTS assay in human keratinocytes (AID 1919969). Also: nearly all actives have a fitted effect of over 35% in size. Also: potency is read from the fitted curve at half-maximal effect. In general terms: In a reporter assay the amount or activity of a reporter protein is the signal.
Experiment [3] concerns the target Gonadotropin-releasing hormone receptor (Homo sapiens) (UniProt P30968). Briefly: Human gonadotropin-releasing hormone receptor (GnRHR) small molecule agonists, calcium flux assay in GnRHR-HEK293 cells (AID 1920063). Also: nearly all actives have a fitted effect of over 35% in size. In a few lines: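 Agonist mode: compounds at 15 concentrations, in triplicate, went onto calcium dye-loaded GnRHR-HEK293 cells. Intracellular calcium was then followed as 480/540 nm fluorescence at 1 s intervals over 3 min.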

In experiment [4] the target is KiSS-1 receptor (Homo sapiens) (UniProt Q969F8). As to the kind of experiment: Human kisspeptin (KISS1R) small molecule agonists, calcium flux assay in KISS1R-HEK293 cells (AID 1920064; active = well fitted curve in the direction sought with a large enough effect in the repeat runs; an effect the other way counts as inactive or inconclusive). In a few lines:
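Agonist mode: intracellular calcium rise tracked at 1 s intervals over 3 min (480/540 nm) immediately after compound addition to dye-loaded KISS1R-HEK293 stable cells. Each compound tested at 15 concentrations in triplicate.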
(Calcium assays in cells follow changes in intracellular calcium, usually with a dye or a luminescent sensor.)

Experiment [5] is described as follows: G protein-coupled receptor (GPCR) small molecule agonists, calcium flux assay: HEK293 wild type cell line counter screen (AID 1920065). The method, boiled down:
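Calcium flux counter screen: compound added in agonist mode at 15 concentrations in triplicate to dye-loaded parental HEK293 cells. Fluorescence (480/540) read kinetically for 3 min; ATP served as positive control.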

Experiment [6] can be described thus: p53 small molecule agonists, cell-based qHTS assay with human liver microsomes: qHTS cell viability counter screen (AID 1963579). Also: nearly all actives have a fitted effect of over 45% in size. The method, boiled down:
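Tox21 library compounds, delivered from DMSO stocks, were tested on p53RE-bla cells together with 0.5 mg/mL human liver microsomes and 0.5 mg/mL NADPH (final) over 16 h at 37 C; CellTiter-Glo luminescence served as the cytotoxicity measure.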

The nature of experiment [7]: p53 small molecule agonists, cell-based qHTS assay with rat liver microsomes: qHTS cell viability counter screen (AID 1963580). Also: nearly all actives have a fitted effect of over 45% in size. In a few lines: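 Rat liver microsome (0.5 mg/mL final) and NADPH (0.5 mg/mL final) co-incubation with compounds for 16 h at 37 C on HCT-116 p53RE-bla cells; cytotoxicity taken from intracellular ATP luminescence.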
Experiment [8] in a line: p53 small molecule agonists, cell-based qHTS assay: qHTS cell viability counter screen (AID 1963581). Also: nearly all actives have a fitted effect of over 45% in size. In a few lines:
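Counter screen read by CellTiter-Glo luminescence (ATP content, 30 min at room temperature), run in the same wells as the beta-lactamase reporter read. HCT-116 p53RE-bla cells saw compounds for 16 h at 37 C.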

Experiment [9] concerns the target 5-hydroxytryptamine receptor 2A (Homo sapiens) (UniProt P28223). Briefly: 5-hydroxytryptamine receptor 2A (HTR2A) small molecule antagonists, cell-based qHTS assay (AID 1963586). Also: nearly all actives have a fitted effect of over 45% in size. In a few lines:
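CHO cells stably expressing human HTR2A were plated for 18 h at 37 C, then loaded with calcium dye for 1 h. Compounds were preincubated 5 min at room temperature before DOI (4 nM solution) was added. Kinetic fluorescence was read for 3 min.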

For experiment [10] the target is unchanged. Briefly: 5-hydroxytryptamine receptor 2A (HTR2A) small molecule agonists, cell-based qHTS assay (AID 1963587). Also: nearly all actives have a fitted effect of over 30% in size. The method, boiled down:
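Kinetic calcium-flux fluorescence (2 min, 1 sec intervals) after compound addition in agonist mode. HTR2A-CHO cells were cultured 18 h, then dye-loaded 1 h at 37 C.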

For experiment [11], the target named is Muscarinic acetylcholine receptor M1 (Homo sapiens) (UniProt P11229). As to the kind of experiment: Cholinergic receptor muscarinic 1 (CHRM1) small molecule antagonists, cell-based qHTS assay (AID 1963588). Also: nearly all actives have a fitted effect of over 40% in size. The method, boiled down: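 Compounds were tested at 15 concentrations in three independent runs. Dye-loaded CHRM1-CHO cells were exposed 5 min at room temperature before stimulation by acetylcholine added at 50nM. Intracellular calcium was read kinetically on FDSS for 3 min.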
Chain of Muscarinic acetylcholine receptor M1 (Homo sapiens) (P11229 whole entry, looked up): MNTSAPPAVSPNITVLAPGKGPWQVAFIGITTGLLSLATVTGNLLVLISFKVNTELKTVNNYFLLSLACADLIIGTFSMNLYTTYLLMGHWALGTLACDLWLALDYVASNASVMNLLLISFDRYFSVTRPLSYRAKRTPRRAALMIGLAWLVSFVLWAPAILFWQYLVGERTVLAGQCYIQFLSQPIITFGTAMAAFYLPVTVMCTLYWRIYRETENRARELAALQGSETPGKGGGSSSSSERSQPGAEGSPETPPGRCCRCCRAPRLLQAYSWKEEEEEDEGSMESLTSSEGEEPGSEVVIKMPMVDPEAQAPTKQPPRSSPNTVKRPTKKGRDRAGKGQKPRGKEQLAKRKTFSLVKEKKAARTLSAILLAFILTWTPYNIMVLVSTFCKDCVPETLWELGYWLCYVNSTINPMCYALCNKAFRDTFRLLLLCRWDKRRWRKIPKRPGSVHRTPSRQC

Experiment [12] is described as follows: cAMP Responsive Elements (CRE) small molecule agonists, cell-based qHTS assay (AID 1963590). In a few lines: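 Agonist mode: compound added to CRE-bla HEK 293T cells (2,000/well, 18 h after plating) for 3 h at 37 C/5% CO2. Reporter activity detected via FRET beta-lactamase substrate, 2 h room-temperature loading.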
Experiment [13] deals with Beta-2 adrenergic receptor (Homo sapiens) (UniProt P07550). Briefly: Adrenergic beta2 receptor (ADRB2) small molecule antagonists, cell-based qHTS assay (AID 1963592). Also: series mostly up to about 92 µM; nearly all actives have a fitted effect of over 50% in size. In a few lines:
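Assay format: CHO-ADRB2 cells, 18-20hr seeding at 37C/5% CO2, then compound plus 1nM isoproterenol agonist mix for 0.5hr RT. Homogeneous time-resolved fluorescence cAMP detection after 1hr, expressed as 665/615 nm ratio.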

Experiment [14] has the same target. As to the kind of experiment: Adrenergic beta2 receptor (ADRB2) small molecule agonists, cell-based qHTS assay (AID 1963593).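 Also: CHO cells stably overexpressing human ADRB2.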 In a few lines:
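CHO cells stably over-expressing ADRB2 were plated overnight at 37C, then dosed with compounds plus a stimulation mix containing 100uM IBMX and 25uM Ro-20-1724 for 0.5hr at room temperature. cAMP was measured by HTRF competition, 1hr.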

For experiment [15], the target named is D(2) dopamine receptor (Homo sapiens) (UniProt P14416). Briefly: Dopamine D2 receptor (DRD2) small molecule agonists, cell-based qHTS assay (AID 1963594). Also: nearly all actives have a fitted effect of over 35% in size. The method, boiled down: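 cAMP accumulation in DRD2-HEK293 cells measured by HTRF after 1 h detection; compounds added 10 min before NKH477 (200nM […]) forskolin-analogue stimulation, 30 min at room temperature, with Ro20-1724 present at 0.1 mM final.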
Chain of D(2) dopamine receptor (Homo sapiens) (P14416 whole entry, looked up): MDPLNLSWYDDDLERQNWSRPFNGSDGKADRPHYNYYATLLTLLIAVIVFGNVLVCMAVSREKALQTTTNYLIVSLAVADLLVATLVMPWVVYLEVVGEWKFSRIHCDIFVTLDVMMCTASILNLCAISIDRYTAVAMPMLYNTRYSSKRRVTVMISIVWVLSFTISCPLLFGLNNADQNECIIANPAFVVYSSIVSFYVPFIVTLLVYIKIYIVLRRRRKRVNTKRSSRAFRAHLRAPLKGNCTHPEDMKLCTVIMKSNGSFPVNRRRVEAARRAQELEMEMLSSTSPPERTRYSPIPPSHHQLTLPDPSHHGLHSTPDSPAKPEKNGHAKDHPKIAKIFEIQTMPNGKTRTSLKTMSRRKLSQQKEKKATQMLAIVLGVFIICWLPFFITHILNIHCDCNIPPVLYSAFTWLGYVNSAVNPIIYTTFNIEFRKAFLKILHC

Experiment [16] has the same target. As to the kind of experiment: Dopamine D2 receptor (DRD2) small molecule antagonists, cell-based qHTS assay (AID 1963595; active = well fitted inhibition curve with a large enough effect in the signal ratio in the repeat runs, with a control signal flat; the % refers to the signal ratio). In a few lines:
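HEK293 cells stably expressing DRD2 were preincubated with 0.1 mM Ro20-1724, then with compound for 10 min at room temperature. Cells were stimulated with 200 nM NKH477 plus 12 nM quinpirole for 30 min, and cAMP was read by HTRF.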

Experiment [17] in a line: cAMP Responsive Elements (CRE) small molecule antagonists, cell-based qHTS assay (AID 1963591; active = well fitted inhibition curve with a large enough effect in the signal ratio in the repeat runs, not every such curve was filed as active; the % refers to the signal ratio). The method, boiled down: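 Antagonist mode: compounds are added alongside the adenylyl cyclase activator NKH477 (0.25 uM final) to CRE-bla HEK293T cells for 3 h. LiveBLAzer FRET substrate, 2 h at room temperature, reports bla expression.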
Experiment [18] addresses Muscarinic acetylcholine receptor M1 (Homo sapiens) (UniProt P11229). As to the kind of experiment: Cholinergic receptor muscarinic 1 (CHRM1) small molecule agonists, cell-based qHTS assay (AID 1963589). Also: nearly all actives have a fitted effect of over 35% in size. The method, boiled down:
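Agonist-mode calcium-flux screen: compounds at 15 concentrations, three independent runs, were pin-transferred onto dye-loaded human CHRM1-CHO cells. Fluorescence was then recorded kinetically every second over minutes.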

A number with no mark means an inactive call. Results filed as inconclusive are left out. Activity calls are given as the source filed them. Unless noted, calls follow the shape of the full dose curve.
% is scaled to controls: 0 for no effect and ±100 for the full control effect.

Chain of Gonadotropin-releasing hormone receptor (Homo sapiens) (P30968 whole entry, looked up): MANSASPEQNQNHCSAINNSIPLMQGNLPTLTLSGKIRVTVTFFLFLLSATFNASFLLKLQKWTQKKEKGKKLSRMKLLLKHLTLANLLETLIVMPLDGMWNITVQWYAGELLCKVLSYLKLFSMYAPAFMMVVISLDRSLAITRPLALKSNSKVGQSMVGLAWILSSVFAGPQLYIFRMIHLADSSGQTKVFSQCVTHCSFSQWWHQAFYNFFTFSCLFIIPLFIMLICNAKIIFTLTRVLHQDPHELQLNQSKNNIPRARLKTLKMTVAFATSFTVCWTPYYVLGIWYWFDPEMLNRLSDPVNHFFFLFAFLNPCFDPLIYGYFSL
Chain of KiSS-1 receptor (Homo sapiens) (Q969F8 whole entry, looked up): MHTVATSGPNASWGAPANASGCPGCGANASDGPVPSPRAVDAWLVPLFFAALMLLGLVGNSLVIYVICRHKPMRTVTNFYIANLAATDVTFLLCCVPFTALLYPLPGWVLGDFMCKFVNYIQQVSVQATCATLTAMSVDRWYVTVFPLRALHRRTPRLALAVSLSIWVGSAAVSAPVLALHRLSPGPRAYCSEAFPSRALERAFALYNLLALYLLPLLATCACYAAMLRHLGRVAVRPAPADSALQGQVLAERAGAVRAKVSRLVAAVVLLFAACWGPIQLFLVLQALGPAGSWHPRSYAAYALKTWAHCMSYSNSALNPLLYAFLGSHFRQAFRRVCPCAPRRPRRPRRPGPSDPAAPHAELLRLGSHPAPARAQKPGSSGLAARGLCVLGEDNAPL
Chain of 5-hydroxytryptamine receptor 2A (Homo sapiens) (P28223 whole entry, looked up): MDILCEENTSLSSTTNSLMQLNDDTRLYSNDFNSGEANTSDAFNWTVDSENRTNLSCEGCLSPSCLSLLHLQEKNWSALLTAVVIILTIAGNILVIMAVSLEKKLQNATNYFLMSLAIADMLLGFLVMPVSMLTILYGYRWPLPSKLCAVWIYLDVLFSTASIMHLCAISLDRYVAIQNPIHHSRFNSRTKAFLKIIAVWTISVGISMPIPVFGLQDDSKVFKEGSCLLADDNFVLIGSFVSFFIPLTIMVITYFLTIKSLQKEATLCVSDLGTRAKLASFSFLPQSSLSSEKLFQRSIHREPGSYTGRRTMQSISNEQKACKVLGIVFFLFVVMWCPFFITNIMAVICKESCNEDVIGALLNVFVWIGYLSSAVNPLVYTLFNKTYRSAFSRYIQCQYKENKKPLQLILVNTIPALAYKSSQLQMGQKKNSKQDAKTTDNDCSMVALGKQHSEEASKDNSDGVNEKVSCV
Chain of Beta-2 adrenergic receptor (Homo sapiens) (P07550 whole entry, looked up): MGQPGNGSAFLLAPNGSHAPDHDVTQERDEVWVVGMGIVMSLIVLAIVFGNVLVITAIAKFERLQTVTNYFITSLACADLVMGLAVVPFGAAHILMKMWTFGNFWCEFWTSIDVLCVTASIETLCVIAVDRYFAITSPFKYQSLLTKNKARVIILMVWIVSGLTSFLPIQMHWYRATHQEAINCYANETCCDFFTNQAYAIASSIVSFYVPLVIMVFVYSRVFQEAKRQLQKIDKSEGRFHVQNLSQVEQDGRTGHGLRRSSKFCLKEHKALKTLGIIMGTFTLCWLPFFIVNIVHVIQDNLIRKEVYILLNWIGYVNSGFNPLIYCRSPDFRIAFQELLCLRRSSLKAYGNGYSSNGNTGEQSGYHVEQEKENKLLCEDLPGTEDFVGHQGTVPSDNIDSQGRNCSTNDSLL

`C=CC(=C)CCCC(C)(C)OC(C)=O`: the Potency entry in [1], in [2], in [3], in experiment [4], in experiment [5] and in [6] was “inactive” throughout. Besides, the Potency result in experiment [7], in experiment [8], in [9], in experiment [10], in experiment [11] and in experiment [12] was “inactive” throughout. Also, the Potency entry in experiment [13], in experiment [14], in experiment [15] and in experiment [16] was “inactive” throughout.
As for `COC(C)=O`, the Potency result in experiment [1], in experiment [2], in experiment [3], in experiment [4], in experiment [5] and in experiment [6] was “inactive” in each case. The Potency entry in experiment [7], in [8], in experiment [9], in experiment [10], in [11] and in experiment [12] was “inactive” throughout. Further, the Potency result in experiment [17], in experiment [13], in [15] and in [16] was “inactive” throughout.
With `CCN(C(=O)N(CC)c1ccccc1)c1ccccc1`, the Potency entry in [1], in [2], in experiment [3], in [4], in experiment [5] and in [6] was “inactive” throughout. Moreover, the Potency result in [7], in experiment [8], in [9], in experiment [10], in experiment [11] and in [18] was “inactive” each time. In addition, the Potency entry in [13], in [15] and in experiment [16] was “inactive” each time.
For `CCN(CC)C(=O)c1ccc(O)c(OC)c1`, the Potency result in experiment [1], in [2], in experiment [3], in experiment [4], in experiment [5] and in experiment [6] was “inactive” throughout. Also, the Potency entry in experiment [7], in experiment [8], in experiment [9], in [10], in [11] and in experiment [12] was “inactive” each time. In addition, the Potency result in [17], in experiment [13] and in experiment [15] was “inactive” throughout.
For `CCCCCOC(=O)COc1cc(N2C(=O)C3=C(CCCC3)C2=O)c(F)cc1Cl`, the Potency result in [1], in [3], in experiment [4], in [5], in experiment [6] and in experiment [7] was “inactive” in each case. Besides, the Potency entry in experiment [8], in [9], in [10], in experiment [18], in [12] and in [16] was “inactive” throughout. In addition, in [2], the Potency is 61.1 µM (active).
Regarding `c1ccc(-c2ccc(-c3ccccc3)cc2)cc1`, the activity change, negative = cytotoxicity in experiment [1] is 1.35% [at 19 µM]; in experiment [6], 5.03% [at 13.5 µM]; in [7] it was -3.67% [at 13.5 µM]; in experiment [8], -12.2% [at 13.5 µM]. In addition, the activity, positive = activation in [2] was 16.6% [at 19 µM]. Also, the activity change in experiment [3] was 1.83% [at 11.8 µM, active compounds read high]. Further, the activation in [4] is 1.85% [at 15.8 µM]; in experiment [5], 0.1% [at 11.8 µM]; in experiment [10], 13.6% [at 15.9 µM]; in [18], 0.405% [at 15.8 µM]; in experiment [12], -0.166% [at 19 µM]; in experiment [15], 2.85% [at 19 µM]. Further, the activity, negative = inhibition in [9] is -2.25% [at 12.7 µM]. The activity change, negative = inhibition in experiment [17] is -3.34% [at 18.9 µM]; in experiment [13] it was 0.791% [at 19 µM]; in experiment [16], 0.516% [at 18.9 µM].
Consider `CNC(C)=O`, for which the Potency entry in [1], in experiment [2], in experiment [3], in experiment [4], in experiment [5] and in experiment [6] was “inactive” in each case. The Potency entry in experiment [7], in experiment [8], in experiment [9], in experiment [10], in [11] and in experiment [12] was “inactive” each time. Further, the Potency entry in experiment [17], in experiment [14] and in [15] was “inactive” throughout.
